# Results from PubChem BioAssay (NCATS).
# Records with an inconclusive call do not appear. Values without a mark were called inactive. Calls come from the whole dose curve; as a rule, active = well fitted curve in the direction sought with a large enough effect; inconclusive = small, poorly fitted or top-dose-only effect, or another doubt; inactive = no such curve, though single readings can be large or run the other way.
# Assay: qHTS Assay for Identifying Gametocytocidal Compounds (AID 743244);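 note: actives lower the fluorescent signal which means gametocytes are killed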
# Details: P. falciparum 3D7 stage III-V gametocytes, alamarBlue, 72 h; max response: stronger effect = lower value
# Procedure, shortened: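 Using 20,000 stage III–V 3D7 gametocytes per well, compounds were incubated 72 h under 37 °C/5% CO2. Viability was then assessed by 24 h alamarBlue reduction, measured fluorometrically at 525/598 nm.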
# % is set by controls: 0 for no effect and ±100 for the full control effect.
row,SMILES,max response
1,C[C@]1(Cn2ccnn2)[C@H](C(=O)O)N2C(=O)C[C@H]2S1(=O)=O,9.4%
2,CC[C@]12CCCN3CCc4c(n(c5ccccc45)[C@@](O)(C(=O)OC)C1)[C@@H]32,13.2%
3,CC(C)(C)NCC(O)COc1cccc2c1CCC(=O)N2 (stereo not given),15.2%
4,C[n+]1ccccc1/C=N/O,8.92%
5,CN[C@@H]1[C@@H](O)[C@@H](O[C@@H]2[C@H](O)[C@H](O[C@H]3OC(CN)=CC[C@H]3N)[C@@H](N)C[C@H]2N)OCC1(C)O (stereo not given in full),-9.46%
6,CCN[C@H]1CN(CCCOC)S(=O)(=O)c2sc(S(N)(=O)=O)cc21,21.3%
7,COC(=O)N/N=C/c1c[n+]([O-])c2ccccc2[n+]1[O-],5.03%
8,CC(C)NC[C@@H](O)COc1ccc(CC(N)=O)cc1,23.6%
9,CN1CC(=O)NC1=N,-8.6%
10,OCCN1C[C@H](O)[C@@H](O)[C@H](O)[C@H]1CO,4.21%
11,C=CCOc1ccccc1OCC(O)CNC(C)C (stereo not given),5.69%
12,C[C@@H](c1ncncc1F)C(O)(Cn1cncn1)c1ccc(F)cc1F (stereo not given in full),4.12%
13,O=C(O)[C@@H]1[C@H]2C[C@H]3c4[nH]c5ccccc5c4CCN3C[C@@H]2CC[C@@H]1O,-6.8%
14,CC(=O)[C@@]1(O)CC[C@H]2[C@@H]3C[C@H](C)C4=CC(=O)C=C[C@]4(C)[C@@]3(F)[C@@H](O)C[C@@]21C,-2.09%
15,CC1(C)S[C@@H]2[C@H](NC(=O)C(C(=O)O)c3ccccc3)C(=O)N2[C@H]1C(=O)O (stereo not given in full),-0.734%
